# Where “and” joins values, the source holds several entries; their conditions need not be identical. Identical values can stand only once. Calls of active or inactive are those of the source. How the source made its calls: active means hit-call score of the fitted dose curve at least 0.9, where 1 is the maximum; inactive means score below 0.9.
# What was measured:
# [1] = read-out: TIMP metallopeptidase inhibitor 2 (TIMP2), TIMP2 (gene 7077); assay: BSK_KF3CT_TIMP2: BioMAP Diversity Plus: KF3CT Assay for TIMP metallopeptidase inhibitor 2 (TIMP2) Biomarker Activity (AID 2283071); settings: primary human keratinocytes with fibroblasts; actives raise or lower the signal
# Procedure, shortened: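 Human primary keratinocyte/foreskin fibroblast co-culture dosed with chemical and sampled at 24 h. TIMP-2 levels quantified by ELISA; bidirectional fitting against DMSO negative control as baseline.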
# [2] = read-out: Transforming growth factor beta 1 (TGFb1), TGFB1 (gene 7040); assay: BSK_KF3CT_TGFb1: BioMAP Diversity Plus: KF3CT Assay for Transforming growth factor beta 1 (TGFb1) Biomarker Activity (AID 2283072); settings: primary human keratinocytes with fibroblasts; actives raise or lower the signal
# Procedure, shortened: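 Human keratinocyte plus foreskin fibroblast primary co-culture, dosed with chemical for 24 h. TGF-b1 quantified by ELISA. Activity fitted bidirectionally against DMSO negative control as baseline.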
# [3] = read-out: C-C motif chemokine 2 (Homo sapiens) (UniProt P13500); assay: BSK_KF3CT_MCP1: BioMAP Diversity Plus: KF3CT Assay for Monocyte Chemoattractant Protein 1 (MCP1/CCL2) Biomarker Activity (AID 2283073); settings: primary human keratinocytes with fibroblasts; actives raise or lower the signal
# Procedure, shortened: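 Biomarker MCP-1 is measured by ELISA in primary human keratinocytes co-cultured with foreskin fibroblasts, 24 h after chemical treatment; DMSO serves as the negative control and activity baseline.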
# [4] = read-out: Matrix Metallopeptidase 9 (MMP9), MMP9 (gene 4318); assay: BSK_KF3CT_MMP9: BioMAP Diversity Plus: KF3CT Assay for Matrix Metallopeptidase 9 (MMP9) Biomarker Activity (AID 2283074); settings: primary human keratinocytes with fibroblasts; actives raise or lower the signal;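 on AC50: MMP9 protein level quantified by ELISA in the co-culture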
# Procedure, shortened: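 Keratinocyte plus foreskin fibroblast human primary skin co-culture was dosed with chemical and MMP-9 was quantified by ELISA 24 h later. Bidirectional curve fitting used DMSO as negative control and activity baseline.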
# [5] = read-out: urokinase plasminogen activator (uPA), PLAU (gene 5328); assay: BSK_KF3CT_uPA: BioMAP Diversity Plus: KF3CT Assay for urokinase plasminogen activator (uPA) Biomarker Activity (AID 2283075); settings: primary human keratinocytes with fibroblasts; actives raise or lower the signal
# Procedure, shortened: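 Human keratinocyte plus foreskin fibroblast primary co-culture exposed to chemical for 24 h. uPA levels were quantified by ELISA, and activity was fitted bidirectionally against a DMSO negative-control baseline.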
# CD40, CD40 (gene 958) = assay: BSK_LPS_CD40: BioMAP Diversity Plus: LPS Assay for CD40 Biomarker Activity (AID 2283076); settings: primary human HUVEC with PBMC; actives raise or lower the signal
# Procedure, shortened: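 Using a multiplexed primary human co-culture (umbilical vein endothelium plus PBMC), CD40 was read by ELISA 24 h after dosing, with cytotoxicity tracked by sulforhodamine B staining of parallel cultures and activity fitted bidirectionally versus DMSO.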
# [6] = read-out: E-selectin (Homo sapiens) (UniProt P16581); assay: BSK_LPS_Eselectin: BioMAP Diversity Plus: LPS Assay for Eselectin Biomarker Activity (AID 2283077); settings: primary human HUVEC with PBMC; actives raise or lower the signal
# Procedure, shortened: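 Dose chemical onto LPS-driven HUVEC/PBMC co-culture; after 24 h, run ELISA for E-selectin; fit up- and down-going responses relative to DMSO control.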
# [7] = read-out: Interleukin-8 (IL8), CXCL8 (gene 3576); assay: BSK_LPS_IL8: BioMAP Diversity Plus: LPS Assay for Interleukin-8 (IL8) Biomarker Activity (AID 2283078); settings: primary human HUVEC with PBMC; actives raise or lower the signal
# Procedure, shortened: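 In this LPS system, chemical-treated human umbilical vein endothelium/PBMC co-cultures were harvested at 24 h for IL-8 ELISA.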
# [8] = BSK_LPS_SRB: Viability Assessment in the BioMAP Diversity Plus: LPS Assay (AID 2283079); settings: primary human HUVEC with PBMC;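 further: total protein by sulforhodamine B absorbance as a cytotoxicity measure; measured one day after compound addition; fitted in both directions against DMSO so loss or gain of signal counts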
# Procedure, shortened: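 Cytotoxicity endpoint in human endothelial–PBMC co-culture: 24 h exposure, then SRB (0.1%) staining, 560 nm read.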
# [9] = read-out: Interleukin-1 alpha (IL1a), IL1A (gene 3552); assay: BSK_LPS_IL1a: BioMAP Diversity Plus: LPS Assay for Interleukin-1 alpha (IL1a) Biomarker Activity (AID 2283080); settings: primary human HUVEC with PBMC; actives raise or lower the signal
# Procedure, shortened: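 Primary human HUVEC and PBMC co-culture stimulated with LPS is dosed and harvested at 24 h. Both increases and decreases in ELISA-measured IL-1a are scored relative to DMSO.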
# Chain of E-selectin (Homo sapiens) (P16581 whole entry, looked up): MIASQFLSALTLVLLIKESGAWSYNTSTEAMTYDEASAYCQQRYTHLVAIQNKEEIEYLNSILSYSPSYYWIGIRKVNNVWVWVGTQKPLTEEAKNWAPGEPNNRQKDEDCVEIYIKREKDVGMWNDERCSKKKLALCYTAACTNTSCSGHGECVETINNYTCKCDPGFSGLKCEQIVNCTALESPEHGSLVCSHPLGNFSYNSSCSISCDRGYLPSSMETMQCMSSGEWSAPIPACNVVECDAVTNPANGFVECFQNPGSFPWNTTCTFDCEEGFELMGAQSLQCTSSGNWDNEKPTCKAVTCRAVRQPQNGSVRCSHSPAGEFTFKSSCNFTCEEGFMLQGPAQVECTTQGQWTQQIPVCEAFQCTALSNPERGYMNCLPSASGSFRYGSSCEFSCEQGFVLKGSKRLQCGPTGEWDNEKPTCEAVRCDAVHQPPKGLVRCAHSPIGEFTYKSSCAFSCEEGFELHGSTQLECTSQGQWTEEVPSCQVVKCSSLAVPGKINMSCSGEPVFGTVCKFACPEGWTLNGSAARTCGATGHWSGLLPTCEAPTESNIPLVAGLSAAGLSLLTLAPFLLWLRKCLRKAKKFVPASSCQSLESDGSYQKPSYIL
smiles,measurement,setting,value
COP(N)(=O)SC (configuration not stated),outcome,[1],inactive
same,outcome,[2],inactive
same,outcome,[3],inactive
same,outcome,[4],inactive
same,outcome,[5],inactive
same,outcome,"CD40, CD40 (gene 958)",inactive
same,outcome,[6],inactive
same,outcome,[7],inactive
same,outcome,[8],inactive
Fc1ccc(Oc2ccnc3cc(Cl)cc(Cl)c23)cc1,outcome,[1],inactive
same,outcome,[2],inactive
same,outcome,[3],inactive
same,AC50,[4],12.9 µM (active)
same,outcome,[5],inactive
same,AC50,"CD40, CD40 (gene 958)",22.8 µM (active)
same,AC50,[6],34.4 µM (active)
same,AC50,[7],28.8 µM (active)
same,AC50,[8],24 µM (active)
CNC(=S)S,outcome,[1],inactive
same,outcome,[2],inactive
same,outcome,[3],inactive
same,outcome,[4],inactive
same,outcome,[5],inactive
same,AC50,"CD40, CD40 (gene 958)",15.7 µM (active)
same,AC50,[6],14.7 µM (active)
same,AC50,[7],20.8 µM (active)
same,AC50,[8],26.1 µM (active)
CCCC1COC(Cn2cncn2)(c2ccc(Cl)cc2Cl)O1 (configuration not stated),outcome,[1],inactive
same,outcome,[2],inactive
same,outcome,[3],inactive
same,outcome,[4],inactive
same,outcome,[5],inactive
same,AC50,"CD40, CD40 (gene 958)",20 µM (active)
same,outcome,[6],inactive
same,outcome,[7],inactive
same,outcome,[8],inactive
CCNc1nc(Cl)nc(NCC)n1,outcome,[1],inactive
same,outcome,[2],inactive
same,outcome,[3],inactive
same,outcome,[4],inactive
same,outcome,[5],inactive
same,outcome,"CD40, CD40 (gene 958)",inactive
same,outcome,[6],inactive
same,outcome,[7],inactive
same,outcome,[8],inactive
same,outcome,[9],inactive
OC(c1ccc(Cl)cc1)(c1cncnc1)c1ccccc1Cl (configuration not stated),outcome,[1],inactive
same,outcome,[2],inactive
same,outcome,[3],inactive
same,outcome,[4],inactive
same,outcome,[5],inactive
same,AC50,"CD40, CD40 (gene 958)",15.8 µM (active)
same,outcome,[6],inactive
same,outcome,[7],inactive
same,AC50,[8],23.2 µM (active)
Cc1cc(Cl)ccc1OCC(=O)O,outcome,[1],inactive
same,outcome,[2],inactive
same,outcome,[3],inactive
same,outcome,[4],inactive
same,outcome,[5],inactive
same,outcome,"CD40, CD40 (gene 958)",inactive
same,outcome,[6],inactive
same,outcome,[7],inactive
same,outcome,[8],inactive
same,outcome,[9],inactive
CCCCNC(=O)OCC#CI,AC50,[1],32.5 µM (active) and 20.4 µM (active)
same,AC50,[2],30.1 µM (active) and 14.9 µM (active)
same,AC50,[3],32.8 µM (active) and 20 µM (active)
same,AC50,[4],29.4 µM (active) and 13.7 µM (active)
same,AC50,[5],29.6 µM (active) and 15.1 µM (active)
same,AC50,"CD40, CD40 (gene 958)",13.6 µM (active) and 9.3 µM (active)
same,AC50,[6],31.3 µM (active) and 29.8 µM (active)
same,AC50,[7],19 µM (active) and 16.3 µM (active)
same,AC50,[8],26.7 µM (active)
CNC(=O)ON=CC(C)(C)SC,outcome,[1],inactive
same,outcome,[2],inactive
same,outcome,[3],inactive
same,outcome,[4],inactive
same,outcome,[5],inactive
same,outcome,"CD40, CD40 (gene 958)",inactive
same,outcome,[6],inactive
same,outcome,[7],inactive
same,outcome,[8],inactive
same,outcome,[9],inactive
CC1COC(Cn2cncn2)(c2ccc(Oc3ccc(Cl)cc3)cc2Cl)O1 (configuration not stated),AC50,[1],26.7 µM (active)
same,AC50,[2],34.5 µM (active)
same,AC50,[3],34.4 µM (active)
same,AC50,[4],31.1 µM (active)
same,AC50,[5],33.9 µM (active)
same,AC50,"CD40, CD40 (gene 958)",17.3 µM (active)
same,AC50,[6],20 µM (active)
same,AC50,[7],28.6 µM (active)
same,AC50,[8],28.8 µM (active)
same,AC50,[9],32 µM (active)
CS/C(C)=N/OC(=O)N(C)SN(C)C(=O)O/N=C(\C)SC,AC50,[1],14.5 µM (active)
same,AC50,[2],13.3 µM (active)
same,AC50,[3],12.6 µM (active)
same,AC50,[4],17.1 µM (active)
same,AC50,[5],16.9 µM (active)
same,AC50,"CD40, CD40 (gene 958)",15.8 µM (active)
same,AC50,[6],34.7 µM (active)
same,AC50,[7],30.8 µM (active)
same,AC50,[8],29.8 µM (active)
CCON=C(CC)C1=C(O)CC(c2c(C)cc(C)cc2C)CC1=O (configuration not stated),outcome,[1],inactive
same,outcome,[2],inactive
same,outcome,[3],inactive
same,outcome,[4],inactive
same,outcome,[5],inactive
same,outcome,"CD40, CD40 (gene 958)",inactive
same,outcome,[6],inactive
same,outcome,[7],inactive
same,outcome,[8],inactive
O=C(Nc1ccccc1)Nc1ccnc(Cl)c1,outcome,[1],inactive
same,outcome,[2],inactive
same,outcome,[3],inactive
same,outcome,[4],inactive
same,outcome,[5],inactive
same,outcome,"CD40, CD40 (gene 958)",inactive
same,outcome,[6],inactive
same,AC50,[7],15 µM (active)
same,outcome,[8],inactive
same,outcome,[9],inactive
N#Cc1nn(-c2c(Cl)cc(C(F)(F)F)cc2Cl)c(N)c1S(=O)C(F)(F)F (configuration not stated),outcome,[1],inactive
same,outcome,[2],inactive
same,outcome,[3],inactive
same,outcome,[4],inactive
same,outcome,[5],inactive
same,AC50,"CD40, CD40 (gene 958)",14.9 µM (active)
same,AC50,[6],36.8 µM (active)
same,AC50,[7],23.4 µM (active)
same,AC50,[8],31.4 µM (active)
same,AC50,[9],35.9 µM (active)
CCCCC(CC)COC(=O)c1ccccc1C(=O)OCC(CC)CCCC (configuration not stated),outcome,[1],inactive
same,outcome,[2],inactive
same,outcome,[3],inactive
same,outcome,[4],inactive
same,outcome,[5],inactive
same,outcome,"CD40, CD40 (gene 958)",inactive
same,outcome,[6],inactive
same,AC50,[7],3.22 µM (active)
same,AC50,[8],4.97 µM (active)
O=C(O)COc1nc(Cl)c(Cl)cc1Cl,outcome,[1],inactive
same,outcome,[2],inactive
same,outcome,[3],inactive
same,outcome,[4],inactive
same,outcome,[5],inactive
same,outcome,"CD40, CD40 (gene 958)",inactive
same,outcome,[6],inactive
same,outcome,[7],inactive
same,outcome,[8],inactive
same,outcome,[9],inactive
COc1ccc(C(c2ccc(OC)cc2)C(Cl)(Cl)Cl)cc1,outcome,[1],inactive
same,outcome,[2],inactive
same,outcome,[3],inactive
same,AC50,[4],12.7 µM (active)
same,outcome,[5],inactive
same,AC50,"CD40, CD40 (gene 958)",23.3 µM (active)
same,AC50,[6],27.5 µM (active)
same,AC50,[7],25 µM (active)
same,AC50,[8],20 µM (active)
CC(C)C1(C)N=C(c2nc3ccccc3cc2C(=O)O)NC1=O (configuration not stated),outcome,[1],inactive
same,outcome,[2],inactive
same,outcome,[3],inactive
same,outcome,[4],inactive
same,outcome,[5],inactive
same,outcome,"CD40, CD40 (gene 958)",inactive
same,outcome,[6],inactive
same,outcome,[7],inactive
same,outcome,[8],inactive
CCOP(=S)(OCC)SCn1c(=O)oc2cc(Cl)ccc21,outcome,[1],inactive
same,outcome,[2],inactive
same,outcome,[3],inactive
same,outcome,[4],inactive
same,outcome,[5],inactive
same,AC50,"CD40, CD40 (gene 958)",16.6 µM (active)
same,AC50,[6],9.68 µM (active)
same,AC50,[7],16.9 µM (active)
same,AC50,[8],31.6 µM (active)
CON(C)C(=O)Nc1ccc(Cl)c(Cl)c1,outcome,[1],inactive
same,outcome,[2],inactive
same,outcome,[3],inactive
same,outcome,[4],inactive
same,outcome,[5],inactive
same,outcome,"CD40, CD40 (gene 958)",inactive
same,outcome,[6],inactive
same,outcome,[7],inactive
same,outcome,[8],inactive

# Reference: PubChem BioAssay (EPA / NIEHS)
